# From the antibiotic and cytotoxicity screens of Wong et al. (2023)
# The campaign covered roughly 39,000 compounds. About 1,500 (3.8%) were called active. For the sample, actives were picked, then their nearest neighbours and some compounds at random.
# Test system: HSkMC (human skeletal muscle cells)
# Test: cytotoxicity call (relative viability < 0.9)
# Details: 10 µM
row,SMILES,cytotoxicity call
1,C[C@H]1CN([C@@H](C)CO)S(=O)(=O)c2ccc(C#Cc3ccncc3)cc2O[C@H]1CN(C)C(=O)C1CCOCC1,inactive
2,CN(C)Cc1cn(CC[C@@H]2CC[C@H](NC(=O)Cc3cccnc3)[C@H](CO)O2)nn1,inactive
3,COc1ccc(S(=O)(=O)Nc2ccc3c(c2)CC(=O)N([C@@H](C)CO)C[C@@H](C)[C@@H](CN(C)Cc2ccc(-c4ccccc4)cc2)O3)cc1,inactive
4,C[C@H]1CN([C@@H](C)CO)C(=O)Cc2cc(NS(=O)(=O)c3ccc(Cl)cc3)ccc2O[C@H]1CN(C)Cc1ccc(C(F)(F)F)cc1,active
5,COc1ccc([C@H]2CC=CC[C@H](C)Oc3ccccc3C(=O)N(C)[C@H](Cc3ccccc3)C(=O)N2)c(OC)c1,inactive
6,O=C(NCC[C@@H]1CC[C@H](NS(=O)(=O)c2cccc(F)c2)[C@H](CO)O1)C1CC1,inactive
7,CC(C)NC(=O)Nc1ccc2c(c1)C(=O)N([C@@H](C)CO)C[C@@H](C)[C@H](CN(C)CC1CCCCC1)OCCCC[C@@H](C)O2,inactive
8,C[C@@H]1CN([C@@H](C)CO)C(=O)c2cc(NC(=O)Nc3ccc(F)cc3)ccc2O[C@@H]1CN(C)C(=O)Nc1cccc2ccccc12,active
9,Cc1ccc(S(=O)(=O)N(C)C[C@H]2Oc3c(NC(=O)Nc4ccc(C(F)(F)F)cc4)cccc3C(=O)N([C@@H](C)CO)C[C@@H]2C)cc1,inactive
10,C[C@H]1CN([C@@H](C)CO)C(=O)c2cccc(NC(=O)Nc3ccc(C(F)(F)F)cc3)c2O[C@@H]1CN(C)C(=O)Nc1ccccc1,inactive
11,C[C@@H]1CN([C@H](C)CO)C(=O)c2cccc(NC(=O)c3ccc(-c4nccs4)cc3)c2O[C@@H]1CN(C)Cc1ccc2c(c1)OCO2,inactive
12,CC1(C)CCC(CN2CCN(c3ccc(C(=O)NS(=O)(=O)c4ccc(NCC5CCOCC5)c([N+](=O)[O-])c4)c(Oc4cnc5[nH]ccc5c4)c3)CC2)=C(c2ccc(Cl)cc2)C1,inactive
13,C[C@H](CO)N1C[C@H](C)[C@@H](CN(C)C(=O)Nc2ccc(F)cc2)Oc2ccc(NC(=O)Cn3cnnn3)cc2CC1=O,inactive
14,O=C(C[C@@H]1CC=CC[C@H](NC(=O)OCC2c3ccccc3-c3ccccc32)C(=O)O[C@@H](c2ccccc2)CNC1=O)N[C@@H](CO)Cc1ccccc1,active
15,C[C@H](CO)N1C[C@H](C)[C@H](CN(C)Cc2ccc(C(F)(F)F)cc2)Oc2ccc(NC(=O)Nc3ccccc3)cc2CC1=O,active
16,N#Cc1c(N)nc(SCc2csc(-c3ccc(Cl)cc3)n2)c(C#N)c1-c1ccc(OCCO)cc1,active
17,COCC#Cc1cnc2c(c1)C(=O)N([C@H](C)CO)C[C@H](C)[C@@H](CN(C)C(=O)Nc1ccccc1OC)O2,inactive
18,CC(CCC(=O)O)C1CCC2C3C(O)CC4CC(O)CCC4(C)C3CCC12C (configuration not stated),inactive
19,C[C@@H]1CN([C@@H](C)CO)C(=O)c2cccc(NC(=O)Nc3cccc4ccccc34)c2O[C@H]1CN(C)S(=O)(=O)c1ccc(F)cc1,inactive
20,COc1ccc(S(=O)(=O)Nc2ccc3c(c2)CC(=O)N([C@@H](C)CO)C[C@H](C)[C@H](CN(C)Cc2ccc(-c4ccccc4)cc2)O3)cc1,active
21,C[C@@H]1CCCCO[C@H](CN(C)Cc2ccccc2)[C@H](C)CN([C@H](C)CO)C(=O)c2cc(NC(=O)Nc3cccc4ccccc34)ccc2O1,active
22,C[C@@H]1CN([C@H](C)CO)C(=O)c2cc(C#CC3(O)CCCC3)cnc2O[C@H]1CN(C)C(=O)Cc1ccccc1,inactive
23,C[C@@H]1CN([C@H](C)CO)C(=O)CCCn2cc(nn2)CO[C@H]1CN(C)S(=O)(=O)c1cn(C)cn1,inactive
24,C[C@@H]1CN([C@H](C)CO)C(=O)CCCn2nncc2CO[C@@H]1CN(C)Cc1cccc2c1OCCCO2,inactive
25,O=C(NOCCO)c1cc(CN2OCCCC2=O)c(F)c(F)c1Nc1ccc(I)cc1F,inactive
26,COc1cccc(S(=O)(=O)N(C)C[C@@H]2Oc3ncc(C#CCN(C)C)cc3C(=O)N([C@H](C)CO)C[C@@H]2C)c1,inactive

row,SMILES,cytotoxicity call
1,C[C@@H]1CCCCO[C@@H](CN(C)Cc2ccc(C(F)(F)F)cc2)[C@H](C)CN([C@H](C)CO)C(=O)c2cc(NS(C)(=O)=O)ccc2O1,inactive
2,C[C@@H]1CCCCO[C@H](CN(C)CC2CC2)[C@@H](C)CN([C@H](C)CO)C(=O)c2cc(NC(=O)CCC(F)(F)F)ccc2O1,inactive
3,Cn1cnc(CCNC(=O)C[C@@H]2CC[C@H]3[C@@H](COC[C@@H](O)CN3C(=O)Nc3ccc(Cl)cc3)O2)c1,inactive
4,C[C@@H]1CN([C@H](C)CO)C(=O)c2c(c3ccccc3n2C)-c2ccccc2CO[C@H]1CN(C)C(=O)Nc1cccc(C(F)(F)F)c1,inactive
5,O=C(c1cn(Cc2cncn2Cc2ccc(Br)cc2)cc1-c1cccc2ccccc12)N1CCOCC1,active
6,COc1ccc(CN(C)C[C@H]2Oc3ccc(NC(=O)C4CC4)cc3CC(=O)N([C@@H](C)CO)C[C@H]2C)cc1,inactive
7,OS(=O)(=O)c1ccc(cc1)/C/1=C\2/N/C(=C(\C3=N/C(=C(/c4ccc(cc4)S(=O)(=O)O)c4ccc([nH]4)/C(=C\4/C=CC1=N4)c1ccc(cc1)S(=O)(=O)O)C=C3)c1ccc(cc1)S(=O)(=O)O)C=C2,inactive
8,Cc1cc(Nc2ncc(Cl)c(Nc3ccccc3S(=O)(=O)C(C)C)n2)c(OC(C)C)cc1C1CCNCC1,active
9,C[C@@H]1CN([C@H](C)CO)C(=O)c2cc(Br)cnc2O[C@@H]1CN(C)S(=O)(=O)c1ccccc1,inactive
10,COc1ccc(NC(=O)N(C)C[C@@H]2Oc3ccc(NC(=O)Nc4cccc5ccccc45)cc3C(=O)N([C@H](C)CO)C[C@@H]2C)cc1,inactive
11,COc1ccc(S(=O)(=O)N2C[C@@H](O)COC[C@H]3O[C@@H](CC(=O)NCCCN(C)C)CC[C@@H]32)cc1,inactive
12,CCCN1C[C@H](C)[C@@H](O)[C@](C)(O)[C@@H](CC)OC(=O)[C@H](C)[C@@H](O[C@H]2C[C@@](C)(OC)[C@@H](O)[C@H](C)O2)[C@H](C)[C@@H](O[C@@H]2O[C@H](C)C[C@H](N(C)C)[C@H]2O)[C@](C)(O)C[C@H]1C,inactive
13,C[C@@H]1CCCCO[C@H](CN(C)C(=O)Nc2ccc(C(F)(F)F)cc2)[C@H](C)CN([C@@H](C)CO)C(=O)c2cc(NS(=O)(=O)c3ccc(Cl)cc3)ccc2O1,inactive
14,CCOC(=O)c1c(CN2CCN(c3ccc(C)cc3)CC2)n(-c2ccccc2)c2cc(Br)c(OC)cc12,inactive
15,C[C@H](CO)N1C[C@H](C)[C@@H](CN(C)Cc2ccc(Oc3ccccc3)cc2)Oc2c(NC(=O)c3ccc(-c4nccs4)cc3)cccc2C1=O,inactive
16,C[C@H]1CCCCO[C@H](CN(C)Cc2ccc(C(=O)O)cc2)[C@@H](C)CN([C@@H](C)CO)C(=O)c2cc(NC(=O)C3CCCCC3)ccc2O1,inactive
17,C/C=C/c1cccc(-c2nc(C(=O)NCc3ccccc3)cc3c2[C@H](CCO)N([S@@](=O)C(C)(C)C)C3)c1,inactive
18,C[C@H]1CCN=C(N)S1,inactive
19,CCO[C@H]1OC(C(=O)N2CCN(C)CC2)=C[C@@H](c2coc3ccccc3c2=O)[C@@H]1CCCOC(=O)NCCCCCC(=O)NO,inactive
20,Cn1cnc(S(=O)(=O)N2C[C@@H](O)COC[C@@H]3O[C@@H](CC(=O)NC4Cc5ccccc5C4)CC[C@H]32)c1,inactive
21,COc1ccc(NC(=O)N(C)C[C@@H]2Oc3c(NC(=O)Nc4ccc(C(F)(F)F)cc4)cccc3C(=O)N([C@H](C)CO)C[C@@H]2C)cc1,inactive
22,COc1ccc(CN(C)C[C@H]2OCCCC[C@H](C)Oc3ccc(NC(=O)c4ccccc4)cc3C(=O)N([C@@H](C)CO)C[C@H]2C)cc1,inactive
23,CC(C)N1C[C@H](C)[C@@H](CN(C)Cc2ccc(Oc3ccccc3)cc2)Oc2c(NC(=O)C3CCNCC3)cccc2C1=O,active
24,C[C@@H]1CN([C@H](C)CO)C(=O)c2cc(NS(=O)(=O)c3ccc(Cl)cc3)ccc2O[C@@H](C)CCCCO[C@H]1CN(C)C(=O)C1CCCCC1,inactive
25,COc1ccc(CN(C)C[C@@H]2OCCCC[C@@H](C)Oc3ccc(NS(=O)(=O)c4ccc(OC)cc4)cc3C(=O)N([C@@H](C)CO)C[C@H]2C)cc1,inactive
26,COc1ccccc1C#Cc1ccc2c(c1)O[C@H](CN(C)Cc1cncnc1)[C@@H](C)CN([C@@H](C)CO)S2(=O)=O,inactive

row,SMILES,cytotoxicity call
1,C[C@@H]1CN([C@@H](C)CO)C(=O)c2cccc(NC(=O)Nc3ccc(F)cc3)c2O[C@H]1CN(C)Cc1ccc(C(F)(F)F)cc1,inactive
2,C[C@@H]1CN([C@H](C)CO)C(=O)Cc2cc(NS(=O)(=O)c3cn(C)cn3)ccc2O[C@@H]1CN(C)C(=O)Nc1ccccc1,inactive
3,C[C@H](CO)N1C[C@H](C)[C@@H](CN(C)C(=O)Nc2ccc(C(F)(F)F)cc2)Oc2ccc(NC(=O)Nc3ccc(C(F)(F)F)cc3)cc2CC1=O,inactive
4,CC(C)(C)[S@](=O)N1Cc2cc(C(=O)NCCc3ccncc3)nc(-c3cccc(-c4ccccc4)c3)c2[C@@H]1CCO,inactive
5,C[C@H](CO)N1C[C@H](C)[C@H](CN(C)Cc2ccccc2F)Oc2cc(C#CCN(C)C)ccc2S1(=O)=O,inactive
6,COc1ccc(S(=O)(=O)N(C)C[C@@H]2Oc3ccc(NS(=O)(=O)c4cccs4)cc3C(=O)N([C@@H](C)CO)C[C@@H]2C)cc1,inactive
7,CO[C@H]1CN(C)C(=O)c2ccc(NS(C)(=O)=O)cc2OC[C@@H](C)N(C(=O)C2CCCCC2)C[C@H]1C,inactive
8,O=C(CN1C(=O)c2cccc3cccc(c23)C1=O)N1CCN(CCN2C(=O)[C@@H]3[C@@H](C2=O)[C@@H]2C=C[C@@H]3C2)CC1,inactive
9,CC(C)NC(=O)N1Cc2cc(C(=O)NC3CCCCC3)nc(-c3cccc(-c4cccnc4)c3)c2[C@@H]1CCO,inactive
10,C[C@@H]1CN([C@@H](C)CO)C(=O)c2cc(NC(=O)Nc3ccccc3)ccc2O[C@H]1CN(C)Cc1ccc(C(F)(F)F)cc1,active
11,CC(C)N(CCOc1c(Br)cc(/C=C/C(=O)NCCCOc2c(Br)cc(CCN(C)C)cc2Br)cc1Br)C(C)C,active
12,N#C[C@@H]1[C@H](c2ccc(C#Cc3ccccn3)cc2)[C@@H](CO)N1C(=O)CN1CCOCC1,inactive
13,C[C@H](CO)N1C[C@H](C)[C@@H](CN(C)CC2CCCCC2)OCCCC[C@H](C)Oc2ccc(NC(=O)Nc3ccc4c(c3)OCO4)cc2C1=O,inactive
14,Cc1noc(C)c1NC(=O)N(C)C[C@@H]1OCCCC[C@@H](C)Oc2ccc(NC(=O)Nc3ccccc3)cc2C(=O)N([C@@H](C)CO)C[C@@H]1C,inactive
15,C[C@H]1CCCCO[C@H](CN(C)Cc2ccc(C(F)(F)F)cc2)[C@@H](C)CN([C@@H](C)CO)C(=O)c2cc(NS(=O)(=O)c3ccc(F)cc3)ccc2O1,inactive
16,COC1=CC(=O)C(O)=CC1=CC=Cc1ccccc1,active
17,C[C@@H]1CN([C@H](C)CO)C(=O)c2cccc(NC(=O)c3ccc(-c4nccs4)cc3)c2O[C@H]1CN(C)S(=O)(=O)c1ccc(Cl)cc1,inactive
18,O=C(c1ccc(S(=O)(=O)N2CCCCCC2)cc1)N(Cc1cccnc1)c1nc2c(F)cc(F)cc2s1,inactive
19,Fc1ccc(Nc2ncnc3sc(-c4ccccc4)cc23)cc1,active
20,C[C@@H]1CN([C@@H](C)CO)C(=O)c2c(c3ccccc3n2C)-c2ccccc2CO[C@@H]1CN(C)C(=O)[C@H](C)c1ccccc1,inactive
21,O=C(C[C@H]1C=C[C@@H](NC(=O)c2cccc(F)c2)[C@H](CO)O1)NCCN1CCCC1,inactive
22,O=C(C[C@H]1C=C[C@@H](NC(=O)Cc2ccccn2)[C@@H](CO)O1)NCCCN1CCOCC1,inactive
23,C[C@@H]1CN([C@@H](C)CO)C(=O)c2cc(NS(=O)(=O)c3cccs3)ccc2O[C@@H](C)CCCCO[C@H]1CN(C)C(=O)Nc1cccc2ccccc12,inactive
24,C[C@H]1CN([C@@H](C)CO)C(=O)Cc2cc(NC(=O)Nc3cccc(C(F)(F)F)c3)ccc2O[C@H]1CN(C)S(=O)(=O)c1ccc(Oc2ccccc2)cc1,inactive
